Compound activity from PubChem.
NTR1 agonist – NTR1 (human) agonism. P30989. NTR1-U2OS beta-arrestin-GFP spot imaging, agonist mode. activation, % at 20 µM. 0.17% of 330,000 active;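 active = activation at or above 40% of the spot to cytoplasm intensity ratio, with at least 20 cells analyzed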
ABHD5 PLIN5 PPI – blocks binding of human ABHD5 to perilipin-5 | Q00G26+Q8WTS1 | inhibition, % at 4 µM | Split G. princeps luciferase complementation, luminescence, 4 h | AID 602281 | 0.78% of 360,000 active;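 active = inhibition above the mean inhibition across every tested compound plus 3 SD, cut at about 22% in these data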
Beta2AR agonist – agonists of human beta-2 adrenergic receptor inducing internalization; P07550; Am2.2-beta2AR cells, FAP receptor internalization, flow cytometry; response, % (test concentration not listed); 0.43% of 340,000 active; AID 504454;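 active = response above a set limit, near 3 SD of response in nonfluorescent compounds, cut at about 42% in these data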
Target sequence (P07550 whole entry, looked up): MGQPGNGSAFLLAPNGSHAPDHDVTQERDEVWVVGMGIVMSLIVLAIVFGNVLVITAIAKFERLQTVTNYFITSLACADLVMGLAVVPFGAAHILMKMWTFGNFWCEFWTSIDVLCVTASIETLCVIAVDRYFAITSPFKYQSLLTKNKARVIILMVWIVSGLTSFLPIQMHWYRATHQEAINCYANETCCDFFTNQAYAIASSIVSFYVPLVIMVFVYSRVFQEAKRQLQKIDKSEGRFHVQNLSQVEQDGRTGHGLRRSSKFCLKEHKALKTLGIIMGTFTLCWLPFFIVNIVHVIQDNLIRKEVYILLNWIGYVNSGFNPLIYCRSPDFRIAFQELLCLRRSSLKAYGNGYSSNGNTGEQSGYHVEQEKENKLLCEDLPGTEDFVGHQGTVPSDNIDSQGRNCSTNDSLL
m5-HT2A agonist – agonists of mouse serotonin 5-HT2A receptor (HTR2A); 0.66% of 360,000 active; CHO-K1 mHTR2A beta-arrestin complementation, luminescence; percent of 30 µM serotonin response; AID 624169; P35363; activation, % at 7.6 µM;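 active = activation above a run cutoff, the mean activation of all tested compounds plus 3 SD, cut at about 14% in these data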
Exocytosis inh – lytic granule exocytosis inhibition. TALL-104 LAMP-1 surface exposure, flow cytometry; cells stimulated with thapsigargin and PMA. inhibition, % at 10 µM. 0.66% of 360,000 active;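 active = inhibition above about 55%, limit read from the data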
ABHD5-PLIN5 conf – confirmation of human ABHD5-PLIN5 interaction inhibitors | shares compounds with ABHD5 PLIN5 PPI | biochemical ABHD5-PLIN5 interaction, luminescence | inhibition, % at 4 µM | 67% of 2,200 active; in the data active = inhibition above about 23%
HNF4 counter – counter-screen for ABHD5-PLIN5 inhibitors: HNF4 split-luciferase | shares compounds with ABHD5 PLIN5 PPI | HNF4 dimerization, luminescence, biochemical | inhibition, % at 4 µM | 77% of 2,200 active;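 active = mean inhibition across replicate wells exceeding the computed hit threshold, cut at about 13% in these data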;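 note: light from luciferase halves that rejoin when HNF4 fusion proteins dimerize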
Large screens that a line does not name were inactive (follow-up assays come after a bar, where shown); ! = not confirmed by another sample. A selection: hits, their analogues and other compounds. The true share with any hit is near 2.3%.

C[C@H](CO)N1C[C@H](C)[C@@H](CN(C)Cc2ccccc2)Oc2c(NC(=O)C3CC3)cccc2C1=O	none
CC(C(Sc1ccccc1N)c1ccccc1)[N+](=O)[O-] (stereo not drawn)	ABHD5 PLIN5 PPI 27 | ABHD5-PLIN5 conf 63 | HNF4 counter 77
COc1ccc(S(=O)(=O)N2CCCC(C(=O)NC3CC3)C2)cc1OC (stereo not drawn)	none
CCOC(=O)/C(=C\c1ccc(Cl)cc1)c1nc2sc(C)c(C)c2c(=O)[nH]1	ABHD5 PLIN5 PPI 46, Beta2AR agonist 51 | ABHD5-PLIN5 conf 99 | HNF4 counter 77
O=C(Cc1cccc([N+](=O)[O-])c1)Nc1ccc(C(=O)N2CCCCC2)cc1	ABHD5 PLIN5 PPI 25 | ABHD5-PLIN5 conf inactive | HNF4 counter inactive
CCOC(=O)c1ccc(-n2c(C)ccc2C)cc1	none
O=S(=O)(Nc1ccc(Br)cn1)c1ccc2ccccc2c1	none
Cn1nc(-c2ccc(Cl)cc2)c2cc(C(=O)N3CCN(c4ccccc4)CC3)sc21	none
CC(C)c1nnc(NC(=O)c2nc(S(=O)(=O)Cc3ccc(F)cc3)ncc2Cl)s1	ABHD5 PLIN5 PPI 44 | ABHD5-PLIN5 conf 92 | HNF4 counter 57
CC[C@]12c3[nH]c4cc(-c5ccco5)ccc4c3CCN1C(=O)[C@@H](CC(=O)NCc1ccc(OC)c(OC)c1)C[C@@H]2C(=O)N1CCN(C(=O)C2CC2)CC1	none
O=C(CCCc1c[nH]c2ccccc12)NCc1ccccc1C(F)(F)F	none
CC(C)(C=O)C1=CC(=O)c2ccccc2C1=O	ABHD5 PLIN5 PPI 34, Beta2AR agonist 66, Exocytosis inh 91 (no result: NTR1 agonist) | ABHD5-PLIN5 conf 81 | HNF4 counter 103
O=C(Nc1ccccc1Cl)O/N=C/c1ccncc1	none
O=C(CN1C(=O)c2cccc([N+](=O)[O-])c2C1=O)N1CCc2ccccc2C1	none (no result: NTR1 agonist, Beta2AR agonist)
Cc1nnc(NC(=O)c2nc(S(=O)(=O)Cc3ccccc3C)ncc2Cl)s1	ABHD5 PLIN5 PPI 31 | ABHD5-PLIN5 conf 72 | HNF4 counter 48
COc1ccc(CCNC(=O)CSc2ccc3ccccc3c2)cc1OC	none
O=C(NC1CCCCC1)C1CC=CCC1C(=O)OCC(Cl)=C(Cl)Cl (stereo not drawn)	none
CCCCCCn1c(=O)n2n(c1=O)[C@@H]1CN(S(=O)(=O)c3ccc(C)cc3)C[C@]1(O)[C@@H](OC(=O)NC1CCCC1)C2	none (no result: NTR1 agonist, Beta2AR agonist)
CCOC(=O)c1nn(-c2ccccc2)c(=O)c2c(N)scc12	ABHD5 PLIN5 PPI 25 | ABHD5-PLIN5 conf inactive | HNF4 counter 95
CCOC(=O)c1c(N2C(=O)Nc3cc(Cl)c(Cl)cc3N2O)sc2c1CCCCC2	none
Cc1cc2c(C)cc(=O)[nH]c2cc1NC(=O)CCl	none
NC(=NCCCCCCN=C(N)/N=C(\N)Nc1ccc(Cl)cc1)/N=C(\N)Nc1ccc(Cl)cc1	ABHD5 PLIN5 PPI 34! | ABHD5-PLIN5 conf 26 | HNF4 counter inactive
COc1ccc(/C=C/C(=O)c2cc(F)ccc2OC(=O)c2ccccc2)cc1OC	none
O=C(C(=Cc1ccc(F)cc1)C(=O)c1ccccc1)c1ccccc1	ABHD5 PLIN5 PPI 93.7 (no result: NTR1 agonist, Beta2AR agonist) | ABHD5-PLIN5 conf 96.8 | HNF4 counter 87.4
Cc1cccc(N(C)S(=O)(=O)c2ccc(-c3cnc(C4CC4)o3)cc2)c1	none
CCCCC1Cc2[nH][nH]c(=O)c2C(c2ccc(F)cc2)O1 (stereo not drawn)	none (no result: NTR1 agonist, Beta2AR agonist)
O=C1C=CC2(C=C1)O[C@H](Cc1ccccc1)[C@@H](Cc1ccccc1)O2	ABHD5 PLIN5 PPI 98, Exocytosis inh 98 (no result: NTR1 agonist) | ABHD5-PLIN5 conf 103 | HNF4 counter 109
CCCCOC(=O)/C=C\C(=O)NC(N)=O	ABHD5 PLIN5 PPI 51 | ABHD5-PLIN5 conf 71 | HNF4 counter 57
O=c1[nH]c(/C=C/c2ccccc2Cl)c([N+](=O)[O-])c(=O)[nH]1	ABHD5 PLIN5 PPI 39 | ABHD5-PLIN5 conf 71 | HNF4 counter 61
C=C1C(=O)[C@]23C[C@H]1CCC2[C@]1(C)C(=O)CC[C@@](C)(C(=O)O)C1C[C@@H]3O (stereo partly drawn)	ABHD5 PLIN5 PPI 46 (no result: NTR1 agonist, Beta2AR agonist) | ABHD5-PLIN5 conf 41 | HNF4 counter 100
N#C/C(=C\c1c(F)cccc1Cl)C(=O)NC1CC1	ABHD5 PLIN5 PPI 23.3 | ABHD5-PLIN5 conf 30.4 | HNF4 counter 21.3
Cc1nc(NC(=O)/C=C/c2ccccc2)n[nH]1	ABHD5 PLIN5 PPI 25 | ABHD5-PLIN5 conf 42 | HNF4 counter 38
Cc1ccc(Cl)cc1N(CC(=O)Nc1cccc(N(C)S(C)(=O)=O)c1)S(C)(=O)=O	none
O=C(NCc1ccccc1)C(c1ccncc1)n1c(=O)c(-c2ccco2)nc2ccccc21 (stereo not drawn)	ABHD5 PLIN5 PPI 36 (no result: NTR1 agonist, Beta2AR agonist) | ABHD5-PLIN5 conf 31 | HNF4 counter 14
CC1CCN(C(=O)c2ccc(S(=O)(=O)NCc3ccco3)cc2)CC1	ABHD5 PLIN5 PPI 24 | ABHD5-PLIN5 conf inactive | HNF4 counter inactive
C[C@H](O)C#Cc1ccc2c(c1)O[C@@H](CN(C)Cc1ccc(-c3ccccc3)cc1)[C@H](C)CN([C@@H](C)CO)S2(=O)=O	none (no result: NTR1 agonist, Beta2AR agonist)
COc1cccc(-c2cnc3c(NC=O)cc(-c4ccoc4)cn23)c1	ABHD5 PLIN5 PPI 26 (no result: NTR1 agonist, Beta2AR agonist) | ABHD5-PLIN5 conf 30 | HNF4 counter 37
CCOC(=O)COc1ccc(Br)cc1/C=C\c1[nH]c(=O)[nH]c(=O)c1[N+](=O)[O-]	ABHD5 PLIN5 PPI 64 | ABHD5-PLIN5 conf 85 | HNF4 counter 94
Cc1cccc(C)c1NC(=O)C(c1ccccc1F)n1c(=O)c(-c2ccco2)nc2ccccc21 (stereo not drawn)	ABHD5 PLIN5 PPI 86 (no result: NTR1 agonist, Beta2AR agonist) | ABHD5-PLIN5 conf 76 | HNF4 counter 28
N#CC(C#N)=C1C=CC=CN1/C(=C\c1ccco1)C(=O)c1ccc(-c2ccccc2)cc1	ABHD5 PLIN5 PPI 66 (no result: NTR1 agonist) | ABHD5-PLIN5 conf 104 | HNF4 counter 111
CSc1ccc(Cl)c(C(=O)OCC(=O)NCc2ccco2)c1	ABHD5 PLIN5 PPI 34.2 | ABHD5-PLIN5 conf inactive | HNF4 counter 17.8
O=C1c2ccccc2C(=O)N1CCc1c[nH]c2ccccc12	none
COc1ccccc1CN(C)CC(=O)NC1CCCc2ccccc21 (stereo not drawn)	none
Cc1ccccc1NC(=O)CN1C(=O)NC2(CCc3ccccc32)C1=O (stereo not drawn)	none
CC(C)(C)NC(=O)C(c1ccc(-c2ccccc2)cc1)n1c(=O)c(-c2ccco2)nc2ccccc21 (stereo not drawn)	ABHD5 PLIN5 PPI 72.9 (no result: NTR1 agonist, Beta2AR agonist) | ABHD5-PLIN5 conf 93.8 | HNF4 counter 28.2
Cc1ccc(NC(=S)c2nc3ccccc3[nH]2)c(C)c1	none
COc1cccc(CN2CC(C(=O)NCCCCc3ccccn3)CCC2=O)c1 (stereo not drawn)	none
CCCNC(=O)C(Cc1ccc(I)cc1)NC(=O)C1CC1 (stereo not drawn)	none
CSc1nnc(NC(=O)c2nc(S(=O)(=O)Cc3cccc(C)c3)ncc2Cl)s1	ABHD5 PLIN5 PPI 30 | ABHD5-PLIN5 conf 86 | HNF4 counter 56
Nc1c(C(=O)NCc2ccccc2)c2nc3ccccc3nc2n1CCCN1CCOCC1	none
